Reference: the supplement of paper PMC11732987, “Enantioselective OTUD7B fragment discovery through chemoproteomics screening and high-throughput optimisation” (Communications Chemistry, 2025)

Legend:
Assay in all cases: log2 ratio of Biotin-Ahx-Ub-VS probe labelling (fragment/DMSO); higher = less target engagement (more negative = stronger competition), active = hit call of the paper (q ≤ 0.05, log2 ratio ≤ -1)
Details in all cases: compound concentration: 200 uM; treatment time: 3 h
USP34 = USP34 (UniProt Q70CQ2)
Summary of the method: (§1)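 Labelling with Biotin-Ahx-Ub-VS (0.5 µM final, 1 h) followed a 3 h triplicate treatment of HEK293T lysate (495 µg per sample, Tris/CHAPS/IGEPAL buffer with protease inhibitors) with fragment at 200 µM or vehicle. Labelled DUBs were NeutrAvidin-enriched, digested with LysC and trypsin, and run by diaPASEF LC-MS/MS. The values, average log2 fragment/vehicle ratios by unpaired t-test, come from global-median-normalised Spectronaut label-free quantities. Proteins with ≥2 unique peptides were used.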

USP36 = target: T1, USP36 (UniProt Q9P275)
T1 sequence (whole entry): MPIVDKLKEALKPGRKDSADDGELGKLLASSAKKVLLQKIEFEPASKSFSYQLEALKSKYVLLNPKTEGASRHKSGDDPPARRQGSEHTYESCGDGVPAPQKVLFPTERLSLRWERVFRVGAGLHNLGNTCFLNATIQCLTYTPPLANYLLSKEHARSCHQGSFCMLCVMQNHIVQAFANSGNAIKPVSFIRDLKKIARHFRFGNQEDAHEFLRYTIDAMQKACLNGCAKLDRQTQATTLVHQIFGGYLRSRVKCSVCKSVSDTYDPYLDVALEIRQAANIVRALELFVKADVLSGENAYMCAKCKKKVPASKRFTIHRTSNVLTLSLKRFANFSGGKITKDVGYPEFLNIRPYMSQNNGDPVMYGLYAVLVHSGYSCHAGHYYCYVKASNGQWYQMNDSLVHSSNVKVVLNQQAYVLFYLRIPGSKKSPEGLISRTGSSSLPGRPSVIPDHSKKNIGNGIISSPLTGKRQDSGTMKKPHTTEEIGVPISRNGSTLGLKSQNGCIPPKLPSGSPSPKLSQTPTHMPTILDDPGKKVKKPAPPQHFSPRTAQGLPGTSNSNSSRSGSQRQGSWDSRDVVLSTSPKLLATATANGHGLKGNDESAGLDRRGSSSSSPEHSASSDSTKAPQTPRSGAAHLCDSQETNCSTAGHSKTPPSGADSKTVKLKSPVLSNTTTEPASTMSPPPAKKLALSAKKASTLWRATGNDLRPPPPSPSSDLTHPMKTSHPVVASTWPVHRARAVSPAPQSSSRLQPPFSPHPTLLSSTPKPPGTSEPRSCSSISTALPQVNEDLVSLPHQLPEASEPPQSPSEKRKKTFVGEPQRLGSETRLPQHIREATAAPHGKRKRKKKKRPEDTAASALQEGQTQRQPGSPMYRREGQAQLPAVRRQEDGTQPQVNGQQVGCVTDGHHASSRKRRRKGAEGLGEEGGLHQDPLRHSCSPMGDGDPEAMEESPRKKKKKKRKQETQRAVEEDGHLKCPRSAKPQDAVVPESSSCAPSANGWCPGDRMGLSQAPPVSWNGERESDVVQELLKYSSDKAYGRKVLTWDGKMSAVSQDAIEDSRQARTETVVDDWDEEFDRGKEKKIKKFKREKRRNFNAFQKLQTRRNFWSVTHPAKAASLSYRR
Summary of the method: as §1

USP38 = target: T2, USP38 (UniProt Q8NB14)
T2 sequence (whole entry): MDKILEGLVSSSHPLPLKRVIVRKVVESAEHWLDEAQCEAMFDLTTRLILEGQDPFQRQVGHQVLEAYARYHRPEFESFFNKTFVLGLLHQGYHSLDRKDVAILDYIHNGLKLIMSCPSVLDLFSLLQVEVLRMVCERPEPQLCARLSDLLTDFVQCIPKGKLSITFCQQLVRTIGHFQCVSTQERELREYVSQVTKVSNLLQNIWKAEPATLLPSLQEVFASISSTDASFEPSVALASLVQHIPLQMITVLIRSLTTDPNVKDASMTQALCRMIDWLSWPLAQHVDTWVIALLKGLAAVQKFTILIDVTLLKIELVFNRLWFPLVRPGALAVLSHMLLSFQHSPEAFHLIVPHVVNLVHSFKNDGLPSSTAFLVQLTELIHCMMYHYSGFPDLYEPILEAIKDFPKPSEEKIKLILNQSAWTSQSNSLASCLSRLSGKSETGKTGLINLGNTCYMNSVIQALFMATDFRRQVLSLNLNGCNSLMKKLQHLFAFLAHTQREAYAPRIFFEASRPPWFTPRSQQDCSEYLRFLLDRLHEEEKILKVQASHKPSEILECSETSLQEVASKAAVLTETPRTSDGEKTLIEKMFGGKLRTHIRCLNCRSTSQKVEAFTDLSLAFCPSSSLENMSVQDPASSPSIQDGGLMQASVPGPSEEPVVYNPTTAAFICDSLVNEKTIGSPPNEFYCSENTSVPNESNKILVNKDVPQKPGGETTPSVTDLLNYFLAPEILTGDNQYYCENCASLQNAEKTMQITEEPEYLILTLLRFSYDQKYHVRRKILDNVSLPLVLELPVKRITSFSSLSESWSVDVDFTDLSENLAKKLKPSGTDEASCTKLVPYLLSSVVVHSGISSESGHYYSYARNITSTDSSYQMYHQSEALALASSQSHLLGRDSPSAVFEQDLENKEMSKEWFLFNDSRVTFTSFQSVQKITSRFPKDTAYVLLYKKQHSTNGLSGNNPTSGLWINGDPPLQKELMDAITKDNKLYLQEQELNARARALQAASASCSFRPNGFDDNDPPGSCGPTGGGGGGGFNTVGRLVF
Summary of the method: as §1

USP39 = target: T3, USP39 (UniProt Q53GS9)
T3 sequence (whole entry): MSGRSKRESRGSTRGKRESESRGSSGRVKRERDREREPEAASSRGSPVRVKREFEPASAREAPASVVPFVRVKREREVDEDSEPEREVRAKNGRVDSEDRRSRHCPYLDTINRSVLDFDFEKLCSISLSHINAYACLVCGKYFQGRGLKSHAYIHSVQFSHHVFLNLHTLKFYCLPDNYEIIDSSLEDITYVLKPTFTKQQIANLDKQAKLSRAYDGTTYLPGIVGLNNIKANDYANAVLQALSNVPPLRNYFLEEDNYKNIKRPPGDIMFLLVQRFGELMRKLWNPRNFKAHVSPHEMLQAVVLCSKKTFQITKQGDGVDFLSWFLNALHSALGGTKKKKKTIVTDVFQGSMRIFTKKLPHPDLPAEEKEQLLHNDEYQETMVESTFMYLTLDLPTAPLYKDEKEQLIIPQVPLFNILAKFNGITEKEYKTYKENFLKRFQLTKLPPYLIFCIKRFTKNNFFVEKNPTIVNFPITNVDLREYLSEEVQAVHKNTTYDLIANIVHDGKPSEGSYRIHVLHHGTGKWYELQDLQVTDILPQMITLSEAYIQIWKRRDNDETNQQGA
Summary of the method: as §1

USP4 = target: T4, USP4 (UniProt Q13107)
T4 sequence (whole entry): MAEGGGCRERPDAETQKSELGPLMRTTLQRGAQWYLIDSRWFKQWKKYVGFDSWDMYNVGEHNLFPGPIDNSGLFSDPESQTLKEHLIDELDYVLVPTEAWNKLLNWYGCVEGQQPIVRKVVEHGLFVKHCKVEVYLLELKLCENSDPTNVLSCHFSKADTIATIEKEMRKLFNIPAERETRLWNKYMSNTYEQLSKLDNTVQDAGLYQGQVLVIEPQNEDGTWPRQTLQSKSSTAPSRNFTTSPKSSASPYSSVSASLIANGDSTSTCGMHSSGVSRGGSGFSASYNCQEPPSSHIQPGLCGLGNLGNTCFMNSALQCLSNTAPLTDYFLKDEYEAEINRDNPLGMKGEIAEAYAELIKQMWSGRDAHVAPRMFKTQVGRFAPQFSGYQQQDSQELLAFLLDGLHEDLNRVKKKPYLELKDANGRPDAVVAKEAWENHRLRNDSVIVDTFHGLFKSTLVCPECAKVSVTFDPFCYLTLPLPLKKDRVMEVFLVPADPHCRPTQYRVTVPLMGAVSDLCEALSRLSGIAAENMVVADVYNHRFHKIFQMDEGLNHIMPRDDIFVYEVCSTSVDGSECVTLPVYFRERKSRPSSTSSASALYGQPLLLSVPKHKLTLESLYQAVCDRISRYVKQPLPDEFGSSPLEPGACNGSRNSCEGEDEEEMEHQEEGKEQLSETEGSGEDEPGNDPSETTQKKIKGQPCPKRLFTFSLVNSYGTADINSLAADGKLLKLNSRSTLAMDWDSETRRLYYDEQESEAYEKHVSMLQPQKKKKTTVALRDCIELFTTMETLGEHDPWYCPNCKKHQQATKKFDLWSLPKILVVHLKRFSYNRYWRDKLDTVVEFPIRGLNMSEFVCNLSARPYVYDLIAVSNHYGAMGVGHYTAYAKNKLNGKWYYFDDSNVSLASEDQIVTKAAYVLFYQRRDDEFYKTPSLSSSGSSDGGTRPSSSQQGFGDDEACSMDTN
Summary of the method: as §1

Measured: log2 ratio of Biotin-Ahx-Ub-VS probe labelling

USP34, sequence (Q70CQ2 whole entry, the tested form may be a part): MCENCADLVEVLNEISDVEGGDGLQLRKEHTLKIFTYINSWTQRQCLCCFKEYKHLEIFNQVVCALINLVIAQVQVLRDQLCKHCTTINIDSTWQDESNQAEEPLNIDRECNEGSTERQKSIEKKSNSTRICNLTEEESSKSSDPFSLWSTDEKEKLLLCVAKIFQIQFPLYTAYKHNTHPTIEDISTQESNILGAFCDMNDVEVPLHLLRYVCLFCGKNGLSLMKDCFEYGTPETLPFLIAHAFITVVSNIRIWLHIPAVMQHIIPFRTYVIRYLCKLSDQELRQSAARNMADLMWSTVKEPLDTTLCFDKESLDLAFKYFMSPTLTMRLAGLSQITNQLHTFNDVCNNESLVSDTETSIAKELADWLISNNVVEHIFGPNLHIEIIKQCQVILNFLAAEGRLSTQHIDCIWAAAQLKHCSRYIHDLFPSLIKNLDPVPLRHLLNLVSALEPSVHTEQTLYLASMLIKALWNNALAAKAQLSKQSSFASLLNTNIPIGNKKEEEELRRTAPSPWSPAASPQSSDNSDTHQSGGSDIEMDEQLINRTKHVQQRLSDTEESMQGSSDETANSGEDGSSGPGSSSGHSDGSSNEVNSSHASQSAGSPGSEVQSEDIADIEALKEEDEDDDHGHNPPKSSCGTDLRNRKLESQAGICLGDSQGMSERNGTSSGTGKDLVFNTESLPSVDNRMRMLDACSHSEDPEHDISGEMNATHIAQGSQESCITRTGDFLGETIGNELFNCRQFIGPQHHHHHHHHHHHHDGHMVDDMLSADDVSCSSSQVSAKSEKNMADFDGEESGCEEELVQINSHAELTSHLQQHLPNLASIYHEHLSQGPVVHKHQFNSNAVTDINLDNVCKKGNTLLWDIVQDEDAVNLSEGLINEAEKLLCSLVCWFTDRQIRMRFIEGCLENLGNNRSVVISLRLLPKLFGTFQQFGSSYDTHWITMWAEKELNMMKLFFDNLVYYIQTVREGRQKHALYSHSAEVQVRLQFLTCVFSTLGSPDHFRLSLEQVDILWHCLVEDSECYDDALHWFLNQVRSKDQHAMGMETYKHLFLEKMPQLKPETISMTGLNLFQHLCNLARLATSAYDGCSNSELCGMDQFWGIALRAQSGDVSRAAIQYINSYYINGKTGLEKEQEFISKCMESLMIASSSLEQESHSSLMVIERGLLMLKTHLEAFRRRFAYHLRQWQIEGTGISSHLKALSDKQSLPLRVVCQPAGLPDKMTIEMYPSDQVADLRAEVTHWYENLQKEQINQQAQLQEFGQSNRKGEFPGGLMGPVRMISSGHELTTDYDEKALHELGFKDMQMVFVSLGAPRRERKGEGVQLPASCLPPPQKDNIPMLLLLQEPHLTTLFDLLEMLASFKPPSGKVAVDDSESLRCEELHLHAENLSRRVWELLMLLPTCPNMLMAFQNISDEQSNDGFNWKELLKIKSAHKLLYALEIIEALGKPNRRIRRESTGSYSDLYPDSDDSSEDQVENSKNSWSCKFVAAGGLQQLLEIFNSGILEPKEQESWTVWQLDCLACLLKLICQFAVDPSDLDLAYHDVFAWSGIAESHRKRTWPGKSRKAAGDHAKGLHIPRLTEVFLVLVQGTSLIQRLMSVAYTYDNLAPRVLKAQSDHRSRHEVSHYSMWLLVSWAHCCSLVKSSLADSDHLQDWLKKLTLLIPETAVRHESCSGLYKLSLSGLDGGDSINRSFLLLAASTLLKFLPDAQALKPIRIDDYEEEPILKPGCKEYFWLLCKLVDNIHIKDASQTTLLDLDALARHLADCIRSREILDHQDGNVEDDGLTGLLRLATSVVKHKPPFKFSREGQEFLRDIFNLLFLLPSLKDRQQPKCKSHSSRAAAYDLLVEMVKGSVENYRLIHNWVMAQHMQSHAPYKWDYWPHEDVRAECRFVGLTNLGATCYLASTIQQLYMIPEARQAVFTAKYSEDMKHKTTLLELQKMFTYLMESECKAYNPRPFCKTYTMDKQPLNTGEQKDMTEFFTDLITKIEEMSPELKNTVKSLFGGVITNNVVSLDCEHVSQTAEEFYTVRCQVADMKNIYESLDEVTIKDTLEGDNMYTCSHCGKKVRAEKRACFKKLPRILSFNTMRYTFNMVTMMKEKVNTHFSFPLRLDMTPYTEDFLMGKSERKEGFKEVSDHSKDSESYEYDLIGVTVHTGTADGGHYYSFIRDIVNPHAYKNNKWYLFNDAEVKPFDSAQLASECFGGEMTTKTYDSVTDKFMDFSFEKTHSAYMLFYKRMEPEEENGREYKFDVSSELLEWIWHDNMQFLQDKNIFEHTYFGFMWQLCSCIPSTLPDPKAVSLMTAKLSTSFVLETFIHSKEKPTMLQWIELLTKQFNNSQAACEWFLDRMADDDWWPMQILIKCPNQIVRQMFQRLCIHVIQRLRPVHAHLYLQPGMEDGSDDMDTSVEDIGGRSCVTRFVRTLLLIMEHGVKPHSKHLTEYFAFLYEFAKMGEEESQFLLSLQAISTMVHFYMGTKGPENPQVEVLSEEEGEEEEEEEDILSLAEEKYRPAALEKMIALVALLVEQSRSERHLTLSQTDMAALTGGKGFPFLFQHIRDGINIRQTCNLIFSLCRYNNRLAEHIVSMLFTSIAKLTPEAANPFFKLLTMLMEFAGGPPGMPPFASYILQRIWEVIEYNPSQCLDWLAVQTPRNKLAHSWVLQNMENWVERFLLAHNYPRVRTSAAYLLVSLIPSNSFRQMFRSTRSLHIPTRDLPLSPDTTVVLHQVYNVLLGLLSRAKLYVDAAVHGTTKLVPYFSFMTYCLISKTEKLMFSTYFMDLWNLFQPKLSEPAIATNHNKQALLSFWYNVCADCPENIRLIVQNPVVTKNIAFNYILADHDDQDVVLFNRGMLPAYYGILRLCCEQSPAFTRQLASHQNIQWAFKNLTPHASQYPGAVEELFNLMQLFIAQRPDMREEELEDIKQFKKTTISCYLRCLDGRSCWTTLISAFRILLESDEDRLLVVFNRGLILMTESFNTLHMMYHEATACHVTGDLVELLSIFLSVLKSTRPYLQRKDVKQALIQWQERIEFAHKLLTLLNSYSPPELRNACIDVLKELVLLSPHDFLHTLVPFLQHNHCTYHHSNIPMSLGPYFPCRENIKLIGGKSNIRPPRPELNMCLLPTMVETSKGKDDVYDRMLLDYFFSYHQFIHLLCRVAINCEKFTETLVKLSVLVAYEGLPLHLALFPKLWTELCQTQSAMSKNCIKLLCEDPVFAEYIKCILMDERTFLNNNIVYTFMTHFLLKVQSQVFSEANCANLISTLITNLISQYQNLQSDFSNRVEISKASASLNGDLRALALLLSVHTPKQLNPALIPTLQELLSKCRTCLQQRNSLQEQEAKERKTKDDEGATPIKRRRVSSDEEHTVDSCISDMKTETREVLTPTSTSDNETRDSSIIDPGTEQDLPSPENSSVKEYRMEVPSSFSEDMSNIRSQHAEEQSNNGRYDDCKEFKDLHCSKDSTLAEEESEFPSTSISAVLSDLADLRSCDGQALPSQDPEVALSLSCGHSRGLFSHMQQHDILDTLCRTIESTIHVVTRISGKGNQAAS

CCC1c2ccsc2CCN1C(=O)CCl (stereo not given)
inactive: USP34 -0.381 | USP36 -0.0771 | USP38 -0.204 | USP39 0.162 | USP4 -0.497
